# Measurements as given in ChEMBL document CHEMBL3988442, “University of Dundee, Small-Polar-MMV Screening Library” (2021).
# Hit rate of the full screen: of about 48,000 compounds, about 13,000 (27%) showed an effect of 50% or more. Some of the results follow.
# Test system: Wolbachia pipientis
# Test: Anti-Wolbachia Cell-Based Screen
# Assay type: functional
# Set-up: scale not given: in the data most compounds retested in dose-response had high values
# Details: 5 µM
row,SMILES,Percent Effect [%]
1,Cc1cc2cc(Nc3c(C#N)c(=O)n(C)c(=O)n3C)ccc2[nH]1,4.966
2,CCc1ccc2c(c1)C(CCNC(=O)CCc1ccsc1)C(=O)N2 (centres undefined),24.64
3,Cc1cccc(CNC(=O)Nc2ccc3c(c2)CCCC(=O)N3)c1,-8.181
4,O=C(NCCC1=CCCCC1)NCc1nnc2n1CCC2,7.36
5,Clc1ccc(CN2CCC3(CC2)CC(c2cccnc2)=NO3)cc1,114.5
6,Cc1ccn(C)c(=O)c1NC(=O)N(C)Cc1cccc(OC(C)C)c1,2.513
7,O=C(Cc1ccon1)Nc1cncc(Br)c1O,-6.673
8,Cc1noc(C)c1-c1cccc(CC2CCN(C(=O)c3cscn3)C2)n1 (centres undefined),131.4
9,CC(=O)N1CCC(c2nc(C)cc(-c3ccccc3C(=O)O)n2)CC1,83.33
10,Cc1cc(C)c(CNc2cnn(CC(O)CN(C)C)c2)c(C)c1 (centres undefined),97.23
11,CN(C)Cc1nnc2n1CCN(Cc1cccnc1)C2,-0.7549
12,COCC(NC(=O)c1cnn(C)c1)c1cccc(C(F)(F)F)c1 (centres undefined),-8.704
13,Cc1cc(Nc2nc(C)cc(C)n2)cc(C2CCCN2)n1 (centres undefined),104
14,Cc1ccc(-n2nnc(C(=O)NCC3CCCCC3)n2)cc1,3.646
15,CCN1CCOC(CNCc2ccccc2OCC(=O)N(C)C)C1 (centres undefined),-2.531
16,CC(C(=O)N(Cc1ccc(F)cc1)CC(F)(F)F)S(C)(=O)=O (centres undefined),19.96
17,CC(C)CC(C(=O)N(C)Cc1ncnn1C)N1CCCCC1=O (centres undefined),7.289
18,CC1COCCN1Cc1nc(-c2cccc(C(F)(F)F)c2)no1 (centres undefined),102.5
19,Cc1nc(CN2CCC(C(=O)N(C)C3CCC(C)CC3)CC2)cs1 (centres undefined),-8.684
20,CCn1ccnc1CN1CCN(CCOc2cccc(C#N)c2)CC1,-6.749

row,SMILES,Percent Effect [%]
1,Cc1cc(S(C)(=O)=O)c(C)c(S(=O)(=O)NCC2CCC2)c1,-2.164
2,COCCC(=O)N1CCCC(c2nc(O)cc(-c3ccncc3)n2)C1 (centres undefined),119.6
3,O=C(CC1CCC2(CC1)CCN(Cc1nccs1)CC2)N1CC=CC1,106.8
4,O=C(Nc1cccc(CNCc2cccs2)c1)C1CCCC1,0.6832
5,CC(C)C(=O)NS(=O)(=O)c1ccc(C#N)cc1C(F)(F)F,109
6,CN(CC1CCC1)C(=O)Nc1cccnc1-n1cncn1,-2.5
7,Clc1ccc(OCCNC2(c3ccc(Br)cc3)CCOCC2)cc1,18.48
8,Cc1nonc1C(=O)N1CCc2c(ncn2CCc2ccccc2)C1,7.043
9,Cc1cccc(CN2CCCC3(CCN(C4CCSCC4)C3)C2=O)c1 (centres undefined),-3.098
10,Fc1ccc(N2CCC3(CC2)CC(OCc2cccnc2)CO3)cc1.O=C(O)C(F)(F)F (centres undefined),-13.34
11,CC(C)OCc1ccc(CNC(=O)NC2(CO)CCCC2)cc1,4.047
12,O=S(=O)(Nc1cnc(N2CCOCC2)nc1)c1ccc(C(F)(F)F)cc1,-10.38
13,Cc1noc(C)c1CN1CCC2(CC1)C(c1cnn(C)c1)CC(=O)N2C.O=C(O)C(F)(F)F (centres undefined),113.4
14,Cc1noc(C2(NC(=O)c3cccnc3O)CCCCC2)n1,14.46
15,CN(CCO)C[C@@H]1CN(Cc2ccccc2-c2ccccc2)C[C@@H]1CO,-1.449
16,CCCS(=O)(=O)N1CCc2onc(CNc3ncccn3)c2C1,6.344
17,CN(Cc1cccnc1)[C@@H]1CN(c2ncc(F)cn2)[C@@H]2CCCO[C@H]12,115.7
18,CCOCC(O)CN1CCN(C(=O)c2cnc3n[nH]c(C)c3c2)CC1 (centres undefined),-0.1708
19,CN(C)C(=O)[C@@H]1CCO[C@@H]2CCN(Cc3ccccc3)C[C@@H]21.O=C(O)C(F)(F)F,-6.959
